Marburg entry inh = inhibitors of Marburg virus binding or cell entry; Marburg virus pseudotyped entry inhibition, cell reporter; Potency, µM (highest dose often 37.8 µM), for inactives: top-dose activity change, negative = inhibition, most hits filed as inhibitors; 300,000 tested, 1.8% active; AID 540276; calls by dose curve; tested in HEK293 cells; also: potency is read from the fitted curve at half-maximal effect
Lassa entry inh = inhibitors of Lassa virus binding or cell entry; Lassa virus pseudotype entry inhibition, cell reporter; Potency, µM (series often up to 37.9 µM), for the others: at the top dose activity change, negative = inhibition, usual class: inhibitors; 300,000 tested, 1.2% active; AID 540256; calls by dose curve; tested in HEK293 cells; also: potency is read from the fitted curve at half-maximal effect; nearly all actives have a fitted effect of over 50% in size
HCV inhibitor = blocks hepatitis C virus; Huh7.5.1 HCVcc-Cre infection, luciferase reporter, 44 h; Potency, µM (titrated, usually from 41.8 µM), inactives show at the highest dose activity change, negative = inhibition, hits mostly inhibitors; 340,000 tested, 3.4% active; AID 651820; also: potency is read from the fitted curve at half-maximal effect
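HCVcc-Cre virus at an moi near 0.5 was added right after compound to cells cultured 4 h from seeding (1,000 cells/well). Luciferase activity was determined 44 h later, 15 min after substrate addition at RT.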
Giardia FBPA inh = Giardia lamblia aldolase inhibition; 290,000 tested, 0.71% active; A8B2U2; Potency, µM (doses to about 59.6 µM), without a hit: at the top dose activity, negative = inhibition, most hits filed as inhibitors; AID 2451; purified Giardia FBPA; also: potency is read from the fitted curve at half-maximal effect; nearly all actives have a fitted effect of over 55% in size
Target sequence (A8B2U2 whole entry, looked up): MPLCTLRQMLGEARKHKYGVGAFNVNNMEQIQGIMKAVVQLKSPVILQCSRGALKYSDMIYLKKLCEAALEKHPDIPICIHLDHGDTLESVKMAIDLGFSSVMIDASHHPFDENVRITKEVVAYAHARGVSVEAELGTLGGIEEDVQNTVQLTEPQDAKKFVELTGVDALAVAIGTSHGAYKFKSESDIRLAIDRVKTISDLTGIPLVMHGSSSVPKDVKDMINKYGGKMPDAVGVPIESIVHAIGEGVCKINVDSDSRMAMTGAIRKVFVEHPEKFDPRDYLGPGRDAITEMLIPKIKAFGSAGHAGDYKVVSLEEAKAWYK
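Giardia FBPA (40 nM reagent) was preincubated 10 min at RT with compound (up to 57.5 uM final), then substrate plus GAPDH/TPI/NAD/arsenate coupling system with diaphorase/resazurin was added; resorufin fluorescence (525/598 nm) was read after 20 min.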
FMDV antiviral = antivirals against foot and mouth disease virus; FMDV antiviral cell-based qHTS; 410,000 tested, 1.2% active; AID 1159524; Potency, µM (doses to about 57.9 µM), without a hit: at the highest dose activity change, negative = inhibition, actives largely listed as inhibitors; calls by dose curve; tested in HEK293T cells; also: read-out not given here; potency is read from the fitted curve at half-maximal effect; nearly all actives have a fitted effect of over 45% in size
HCMV inh = blocks human cytomegalovirus replication; HFF cells, HCMV-luciferase reporter, 72 h; active compounds read low; activity change, negative = inhibition, % at 57.5 µM; 410,000 tested, 4.5% active; in the data active = activity change below about -60%; inconclusive = no clear call, values can overlap the other calls; inactive = above about -39%
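Compounds were evaluated in HFFs infected with an HCMV luciferase reporter virus (MOI 1 PFU/cell). Luciferase in lysates collected 72 h post infection served as the replication measure.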
The depositor's hits bear a star; [ ] = another dose, or the depositor's remark. The list is not random: actives were taken first. Their share in the collection is about 8.3%. Unless noted, calls follow the shape of the dose curve; as a rule, active = well fitted curve in the direction sought with a large enough effect; inconclusive = small, poorly fitted or top-dose-only effect, or another doubt; inactive = no such curve, though single readings can be large; an effect the other way counts as inactive or inconclusive. % is scaled to controls: 0 for no effect and ±100 for the full control effect.

Results for COc1ncccc1C(=O)N1CCOc2ccc(C(O)C(c3ccccc3)c3ccccc3)cc2C1 (stereo unspecified) ?
FMDV antiviral: 5%

Results for CCC(CC)C(=O)OCC(=O)Nc1ccc(S(=O)(=O)N2CCOCC2)cc1OC ?
Marburg entry inh: 2%; Lassa entry inh: 1%; HCV inhibitor: 3%; Giardia FBPA inh: 0%; FMDV antiviral: 0%; HCMV inh: -4

Results for Cc1ccc(Nc2ccc(S(=O)(=O)N3CCOCC3)cc2[N+](=O)[O-])c(C)c1 ?
Marburg entry inh: inconclusive; Lassa entry inh: inconclusive; HCV inhibitor: inconclusive; Giardia FBPA inh: 5%; FMDV antiviral: -28%; HCMV inh: -65*

Results for COc1ccc(OCC2c3cc(OC)c(OC)cc3CCN2C(=O)COc2ccc(Cl)cc2Cl)cc1 (stereo unspecified) ?
Lassa entry inh: inconclusive; FMDV antiviral: -23%; HCMV inh: inconclusive

What do the screens show for `Cc1cccc2sc(NC(=O)CN(C)S(=O)(=O)c3cccs3)nc12`?
Marburg entry inh: -23%; Lassa entry inh: -15%; HCV inhibitor: -22%; Giardia FBPA inh: -9%; FMDV antiviral: 40µM*; HCMV inh: -21

How did CCOC(=O)C1CCCN(S(=O)(=O)c2ccc(N3CCCCS3(=O)=O)cc2)C1 (stereo unspecified) do in these assays?
Lassa entry inh: -28%[46.1 µM]; FMDV antiviral: -15%; HCMV inh: 5

How did COc1ccc(/C=N/N=C2/NC(=O)C(CC(=O)NC(C)C)S2)cc1 (stereo unspecified) do in these assays?
Marburg entry inh: 7%; Lassa entry inh: inconclusive; HCV inhibitor: 1%; Giardia FBPA inh: 3%; FMDV antiviral: 2%; HCMV inh: -24

Results for CC(C)(C)Nc1nc(C(N)=O)nc(N2CCOCC2)n1 ?
Marburg entry inh: 3%; Lassa entry inh: -16%; HCV inhibitor: 12%; Giardia FBPA inh: 6%; FMDV antiviral: inconclusive; HCMV inh: 22

Results for O=C(NNC(=S)NC(=O)c1ccccc1[N+](=O)[O-])c1ccccc1O ?
Marburg entry inh: inconclusive; Lassa entry inh: inconclusive; HCV inhibitor: -14%; Giardia FBPA inh: 23%; FMDV antiviral: 4%; HCMV inh: -15

What do the screens show for `Cc1ccc(S(=O)(=O)Nc2ccc3ccccc3c2)cc1`?
Marburg entry inh: -27%; Lassa entry inh: -30%[46.1 µM]; HCV inhibitor: -5%; FMDV antiviral: 36%; HCMV inh: -19

Results for Cc1ccc(-n2ncc(C(=O)NCCN3CCc4ccccc4C3)c2C2CCN(C(=O)OC(C)(C)C)CC2)cc1 ?
Lassa entry inh: inconclusive; FMDV antiviral: -6%; HCMV inh: active

What do the screens show for `CCOc1ccccc1NC(=O)CSc1nc2cc(O)ccc2c(=O)n1-c1ccc(OC)c(OC)c1`?
HCV inhibitor: 11µM*; Giardia FBPA inh: 5%; FMDV antiviral: inconclusive; HCMV inh: -72*

Results for Cc1sc2ncnc(N3CCC(C(=O)Nc4ccccc4C(C)(C)C)CC3)c2c1C ?
Marburg entry inh: inconclusive; Lassa entry inh: -3%[46.1 µM]; HCV inhibitor: 2%; FMDV antiviral: 25µM*; HCMV inh: -36

How did COc1ccc(OC)c(CCNC(=O)Cn2ccc3cc(S(=O)(=O)N4CCCCC4)ccc32)c1 do in these assays?
Lassa entry inh: inconclusive; FMDV antiviral: inconclusive; HCMV inh: -27

How did C/C(=N\Nc1nc2ccccc2[nH]1)c1ccc(C)o1 do in these assays?
Marburg entry inh: inconclusive; Lassa entry inh: 12%; HCV inhibitor: 7%; Giardia FBPA inh: -10%; FMDV antiviral: -11%; HCMV inh: 89

Results for COc1ccc(CNC(=O)C2=CC(c3ccc(OC)c(OC)c3)=NS(=O)(=O)N2C)cc1 ?
Marburg entry inh: inconclusive; Lassa entry inh: -6%[46.1 µM]; HCV inhibitor: -21%; Giardia FBPA inh: -5%; FMDV antiviral: -20%; HCMV inh: -19

Results for OC(CCCN1CCCCC1)(c1ccccc1)c1ccc(C(F)(F)F)cc1 (stereo unspecified) ?
Marburg entry inh: inconclusive; Lassa entry inh: -22%[46.1 µM]; HCV inhibitor: 11µM*; FMDV antiviral: -11%; HCMV inh: 2

Results for Oc1ccc(-c2nc3c4c(ncn3n2)-c2ccccc2CC42CCCC2)cc1 ?
Marburg entry inh: 1%; Lassa entry inh: 9%; HCV inhibitor: inconclusive; Giardia FBPA inh: -4%; FMDV antiviral: 25µM*; HCMV inh: -65*

What do the screens show for `c1ccc(-n2ncc3c(NC[C@@H]4CCCO4)ncnc32)cc1`?
Marburg entry inh: -18%

How did Cc1ccccc1C(=O)Nc1ccnn1C1CCN(C(C)Cc2ccccc2F)CC1 (stereo unspecified) do in these assays?
HCV inhibitor: 10µM*; FMDV antiviral: -28%; HCMV inh: -13

Results for CN(Cc1ccco1)c1cc(-c2ccc3c(c2)OCO3)ncn1 ?
Giardia FBPA inh: -11%; FMDV antiviral: -7%

Results for O=C(NCc1ccco1)c1cc(S(=O)(=O)N2CCCc3ccccc32)ccc1Cl ?
Marburg entry inh: inconclusive; Lassa entry inh: inconclusive; HCV inhibitor: inconclusive; Giardia FBPA inh: 0%; FMDV antiviral: -3%; HCMV inh: -67*

Results for c1ccc2c(c1)nnn2Cn1nnc2ccccc21 ?
FMDV antiviral: 0%; HCMV inh: -63*

How did O=C(Nc1nncs1)C1CC(=O)N(CCc2ccc(F)cc2)C1 (stereo unspecified) do in these assays?
Marburg entry inh: 0%[46.1 µM]; Lassa entry inh: -3%[46.1 µM]; HCV inhibitor: 9%; Giardia FBPA inh: 5%; FMDV antiviral: 2%; HCMV inh: -66*

Results for CCN1CCN(c2sc(S(C)(=O)=O)nc2S(=O)(=O)c2ccc(C)cc2)CC1 ?
HCV inhibitor: inconclusive; FMDV antiviral: 8%; HCMV inh: -91*

Results for Cc1[nH]n(-c2ccccc2)c(=O)c1/C=N/NC(=O)c1cccc([N+](=O)[O-])c1 ?
Marburg entry inh: inconclusive; Lassa entry inh: inconclusive; HCV inhibitor: 2%; Giardia FBPA inh: -2%; FMDV antiviral: 0%; HCMV inh: -104*

How did Cc1ccc(-n2cnc3scc(-c4cccs4)c3c2=O)cc1 do in these assays?
Marburg entry inh: -14%; Lassa entry inh: -1%; HCV inhibitor: 11µM*; Giardia FBPA inh: -4%; FMDV antiviral: -18%; HCMV inh: 21

Results for C=CC[C@]1(C(=O)OC)C=C[C@H](C)[C@@H](c2ccccc2)N1C(=O)C(F)(F)F ?
Marburg entry inh: -15%[14.2 µM]

Screening data: PubChem BioAssay, National Center for Advancing Translational Sciences (NCATS)
